Test results from PubChem BioAssay (NCATS).
Records with an inconclusive call do not appear. Values without a mark were called inactive. The source made the active and inactive calls. Calls follow the shape of the full dose curve.
% is scaled to controls: 0 for no effect and ±100 for the full control effect; potency is read from the fitted curve at half-maximal effect.

Assay: qHTS assay for small molecule disruptors of the mitochondrial membrane potential - 1 hr assay (AID 651754); also: nearly all actives have a fitted effect of over 35% in size
Settings: series mostly up to 92.2 µM; ratio change, negative = depolarisation: at the top concentration
Description: National Center for Advancing Translational Sciences [NCATS]
NIH Chemical Genomics Center [NCGC]
National Institutes of Environmental Health Sciences [NIEHS]
National Toxicology Program [NTP]
Mitochondrial membrane potential (MMP), one of the parameters for mitochondrial function, is generated by mitochondrial electron transport chain that creates an electrochemical gradient by a series of redox reactions. This gradient drives the synthesis of ATP, a crucial molecule for various cellular processes. Measuring MMP in living cells is commonly used to assess the effect of chemicals on mitochondrial function. […] The dye accumulates in the mitochondria of healthy cells as aggregates, with red fluorescence. The mitochondrial potential collapses and the dye can no longer accumulate in the mitochondria and remains in the cytoplasm in monomers, with green fluorescence.
2,000 HepG2 cells in 5 uL/well were dispensed into black, clear-bottom 1536-well plates using a Multidrop Combi (Thermo Scientific) dispenser. The assay plates were incubated overnight at 37C to allow cells to attach to the wells, followed by the transfer of 23 nL compound or DMSO vehicle by a pin tool (Kalypsys). The plates were incubated for 1 hr at 37C and 5% CO2, followed by the addition of 5 uL of 2X Mito-MPS dye (BD Biosciences) into each well using Flying Reagent Dispenser (Aurora Discovery) and then following 30 min incubation at 37C. Fluorescence intensity (490nm excitation and 535nm emission for monomers; and 540nm excitation and 590nm emissions for aggregates) was measured using an Envision plate reader.
With CC(C)Br the “ratio change, negative = depolarisation” value was 1.96%. For C=CC(=O)OC, the “ratio change, negative = depolarisation” value was 0.93%. With Cc1ccc(N)cc1Cl the “ratio change, negative = depolarisation” value was -1.58%. In the case of CCBr, the “ratio change, negative = depolarisation” value is reported as 2.68%. For Nc1ccc(-c2ccc(N)c(Cl)c2)cc1Cl, the Potency was 42.2 µM (active). In the case of O=S(=O)(O)F, the “ratio change, negative = depolarisation” value is reported as 1.88%. In the case of c1ccc(C2CO2)cc1 (stereo not given), the “ratio change, negative = depolarisation” value is reported as 1.32%. For ClCC(Cl)CCl, the “ratio change, negative = depolarisation” value was 2.17%. With O=C(O)CCl the “ratio change, negative = depolarisation” value was 1.59%. With CCN(CC)CCO the “ratio change, negative = depolarisation” value was 0.173%. In the case of OCC(Cl)CCl (stereo not given), the “ratio change, negative = depolarisation” value is reported as 0.298%. In the case of C/C=C/CC#N, the “ratio change, negative = depolarisation” value is reported as 3.65%. For O=[N+]([O-])c1cccc2c([N+](=O)[O-])cccc12, the “ratio change, negative = depolarisation” value was -11.6%. For O=C(O)c1cc(Cl)ccc1Cl, the “ratio change, negative = depolarisation” value was -3.74%. With CC(=O)CCC(C)=O the “ratio change, negative = depolarisation” value was 4.3%. In the case of C=CCBr, the “ratio change, negative = depolarisation” value is reported as -1.74%. In the case of O=P(OCCCl)(OCCCl)OCCCl, the “ratio change, negative = depolarisation” value is reported as 3.65%. For O=C(O)C(Br)CBr (stereo not given), the “ratio change, negative = depolarisation” value was -0.86%. With O=C(O)c1cccc(Cl)c1 the “ratio change, negative = depolarisation” value was 0.679%. With Clc1ccc(C(Cl)(Cl)Cl)cc1Cl the “ratio change, negative = depolarisation” value was 0.916%. With O=C(Cl)c1ccccc1F the “ratio change, negative = depolarisation” value was 4.4%. In the case of CC(C)(Cl)[N+](=O)[O-], the “ratio change, negative = depolarisation” value is reported as 0.509%. In the case of Cc1cc(-c2cc(C)c(N)c(C)c2)cc(C)c1N, the “ratio change, negative = depolarisation” value is reported as -4.16%. For Clc1ccc(Cl)c(Cl)c1, the “ratio change, negative = depolarisation” value was -16.3%. In the case of CC(Cl)(Cl)Cl, the “ratio change, negative = depolarisation” value is reported as 3.85%. For Brc1cccc(-c2ccccc2)c1, the “ratio change, negative = depolarisation” value was 3.05%. In the case of ClP(Cl)(Cl)(Cl)Cl, the “ratio change, negative = depolarisation” value is reported as -2.05%. In the case of CCCBr, the “ratio change, negative = depolarisation” value is reported as 2.99%. With N#C/C(N)=C(/N)C#N the “ratio change, negative = depolarisation” value was -4.67%. For Nc1c(Br)cc([N+](=O)[O-])cc1[N+](=O)[O-], the Potency was 21.1 µM (active). With c1ccoc1 the “ratio change, negative = depolarisation” value was -3.57%. With CCSC(=O)N1CCCCCC1 the “ratio change, negative = depolarisation” value was 0.697%. For Cc1ccc(N)cc1C, the “ratio change, negative = depolarisation” value was -0.495%. With CN1CSC(=S)N(C)C1 the “ratio change, negative = depolarisation” value was -3.53%. With Cc1ccc2c(C)cccc2c1 the “ratio change, negative = depolarisation” value was -1%. For NC1CCC(CC2CCC(N)CC2)CC1 (stereo not given), the “ratio change, negative = depolarisation” value was 6.03%. With C=CC(=O)OCCO the “ratio change, negative = depolarisation” value was 3.74%. With O=[N+]([O-])c1ccc2c3c(cccc13)CC2 the Potency was 37.6 µM (active). For O=C(O)C(Br)Br, the “ratio change, negative = depolarisation” value was 2.41%. For Nc1ccc(Oc2ccc(N)cc2)cc1, the “ratio change, negative = depolarisation” value was -12.2%.
